From PubChem BioAssay
Sampled rows, rich in hits. Any-hit rate of the full collection: about 12%.
Ins promoter up = MIN6 insulin promoter up-regulation; MIN6 insulin promoter-GFP reporter, high-content imaging; active compounds read high; z-score at 5 µM; actives 0.3% (n = 190,000);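 active = z-score above 3 at 5 µM with at least 500 cells counted in the well; inconclusive = wells under 500 cells, flagged as cytotoxic or low count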
KCC2 mod = KCC2 (human) Cl- transport modulation; actives 2.2% (n = 190,000); Q9H2X9; B-score of Tl+ flux slope (higher = more flux/activation; lower = inhibition) at 10 µM; AID 1456; KCC2 cells, thallium flux FluoZin-2 fluorescence;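 active = thallium flux slope and its plate-corrected score both differing from the plate sample mean at a set confidence after two filtering rounds, in either direction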;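 also: slope of fluorescence scaled to starting intensity during 10 to 20 s after thallium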
ROMK primary = modulators of human ROMK potassium channel. B-score at 10 µM. AID 1918. P48048. Tet-inducible ROMK, thallium flux fluorescence; actives lie on both sides. actives 2% (n = 130,000);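 active = signal ratio slope over the read window, or its plate-corrected B-score, at least 3 SD from the plate mean, either direction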;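 also: B-score of the F/F0 ratio slope over 7 to 12 s after thallium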
Target sequence (P48048 whole entry, looked up): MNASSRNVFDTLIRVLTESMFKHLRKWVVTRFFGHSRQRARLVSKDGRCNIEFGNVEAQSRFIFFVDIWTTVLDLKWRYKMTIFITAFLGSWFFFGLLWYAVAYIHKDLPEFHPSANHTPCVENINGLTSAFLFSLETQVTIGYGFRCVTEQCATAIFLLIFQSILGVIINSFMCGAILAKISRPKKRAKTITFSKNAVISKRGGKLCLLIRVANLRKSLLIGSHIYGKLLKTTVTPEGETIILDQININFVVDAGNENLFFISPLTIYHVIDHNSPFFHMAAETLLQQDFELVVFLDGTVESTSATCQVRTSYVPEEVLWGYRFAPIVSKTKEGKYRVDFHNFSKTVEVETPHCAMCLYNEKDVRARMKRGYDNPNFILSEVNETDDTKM
WT yeast gro inh = growth inhibition of WT yeast, mitochondrial fusion screen. mitochondrial fusion phenotypic screen, WT strain. inhibition, % at 10 µM. actives 2.1% (n = 190,000); in the data active = inhibition above about 58%; tested in S. cerevisiae
L major viab = reduces viability of Leishmania major promastigotes; resazurin fluorescence viability; inhibition, % at 10 µM; actives 9% (n = 200,000); in the data active = inhibition above about 50%;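 also: promastigotes grown with compound for 44 hours at 28 °C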
Insulin prom inh = TRM-6 insulin promoter activity inhibition. TRM-6 cells (human fetal islet line), insulin promoter-eGFP reporter, imaging; reporter expression induced with tamoxifen. inhibition, % at 2 µM. actives 0.9% (n = 130,000);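 active = inhibition above the mean plus 3 SD, with well images judged a real hit on visual review, cut at about 60% in these data, passing the limit was not always enough; inconclusive = inhibition over the cutoff but images rejected on review; inactive = inhibition not above the cutoff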
L major 1uM = L. major promastigote growth inhibition, 1 uM repeat; actives 13% (n = 1,100); resazurin fluorescence, 48 h; shares compounds with L major viab; inhibition, % at 1 µM;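 active = inhibition above about 50% in both repeat tests, limit read from the data; inconclusive = one repeat under the set limit, the other over it; inactive = both repeats under the set limit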
Hits are given with their value; . = inactive; ? = inconclusive; / = not tested or not shown.

SMILES	Ins promoter up	KCC2 mod	ROMK primary	WT yeast gro inh	L major viab	Insulin prom inh	L major 1uM
CC(C)(O)[C@H]1O[C@H]2CC[C@@]3(C)[C@@](O)(CC[C@H]4Cc5c([nH]c6ccccc56)[C@@]43C)C2=CC1=O	.	.	.	74.5	94.3	.	.
Cc1ccc(-c2nn(Cc3ccccc3)cc2C=O)cc1	.	.	.	.	.	.	/
CC1CCC(NCCc2ccc3c(c2)OCO3)CC1 (configuration not stated)	.	.	/	.	92.6	.	/
CCOc1cccc(C2NCc3ccccc3-n3cccc32)c1O (configuration not stated)	.	.	.	.	.	/	/
CCC1(CC)C(=O)N(Cc2ccccc2)C(=O)N(Cc2ccccc2)C1=O	.	.	.	.	81.9	.	?
FC(F)(F)c1ccc2c(c1)N(CCCN1CCN(CCCl)CC1)c1ccccc1S2	?	.	.	.	100.4	.	.
Cc1nc2c(c(=O)[nH]1)C(c1ccc([N+](=O)[O-])cc1)c1c(c3ccccc3oc1=O)O2 (configuration not stated)	.	.	.	/	/	/	/
COc1cc(C(=O)Nc2ccc(Br)cc2C(=O)c2ccccc2)cc(OC)c1OC	.	.	/	.	.	/	/
CCOc1ccc(-n2c(O)c(C=NCCN(CC)CC)c(=O)[nH]c2=O)cc1	.	/	/	.	.	.	/
CCC(C)(C)n1nnnc1CN1CCC(n2c(C)nc3cc(C(F)(F)F)ccc32)CC1	.	.	/	.	.	.	/
COc1ccc(C2=NCc3nnc(C)n3-c3ccc(Cl)cc32)cc1Cl	/	.	.	.	.	.	/
CC(C)N1CC=C(c2c[nH]c3ccccc23)CC1	.	.	.	.	.	/	/
O=C1NC(=O)C(=Cc2ccc(-c3cc(Cl)ccc3[N+](=O)[O-])o2)C(=O)N1	.	.	.	.	64.3	.	/
O=[N+]([O-])c1cc2c(cc1CNCCc1ccc3c(c1)OCO3)OCO2	.	.	/	.	.	/	/
Cc1ccc(-c2nn(Cc3ccccc3)cc2C=O)cc1C	.	.	.	.	53.5	.	.
Cc1ccc(OP(=O)(NCc2ccccc2)Oc2ccc(C)cc2)cc1	.	.	/	.	.	/	/
Cn1cc2c([N+](=O)[O-])cc([N+](=O)[O-])cc2n1	.	.	.	.	99.7	/	.
c1cc2c(cc1CCNC1C3CC4CC(C3)CC1C4)OCO2 (configuration not stated)	/	/	.	.	86.5	.	/
C[C@H]1C[C@@H](C)C(=O)[C@@H]([C@H](O)CC2CC(=O)NC(=O)C2)C1	?	.	/	.	100.3	/	100.4
O=C(c1ccc(-c2ccccc2)c(F)c1)C1CCCN(CCO)C1 (configuration not stated)	/	/	.	.	99.3	.	63.1
CN1CCc2c(C#N)c(Cl)nc(Cl)c2C1	.	.	.	.	.	/	/
Cc1ccc2c(c1)CC1(CN2C)C(=O)NC(=O)N(c2ccc(C)c(C)c2)C1=O (configuration not stated)	.	.	.	.	.	.	/
FC(F)(F)/C(=N\P(=S)(N1CCOCC1)N1CCOCC1)N1CCOCC1	.	/	.	.	.	.	/
C1=C(c2c[nH]c3ccccc23)CCNC1	.	.	/	.	99.9	.	.
O=[N+]([O-])c1ccc(N2CCNCC2)cc1NCC1CCCO1 (configuration not stated)	.	.	/	.	.	.	/
SMILES	Ins promoter up	KCC2 mod	ROMK primary	WT yeast gro inh	L major viab	Insulin prom inh	L major 1uM
COc1ccccc1C1=NCc2nnc(C)n2-c2ccc(Cl)cc21	.	.	/	.	60.6	.	.
Cc1ccc(S(=O)(=O)N2CCCC(C(=O)N3CCC4(CC3)OCCO4)C2)cc1 (configuration not stated)	.	.	.	.	.	/	/
CCc1ccc(/C=C(/C#N)C(N)=S)cc1	.	.	/	.	50.1	.	.
CN(C)C(=S)SSC(=S)N(C)C	?	.	.	.	100.6	100.0	99.4
COC(=O)[C@@H]1[C@@H](C(=O)OC)C2(c3ccccc3-c3ccccc32)N(c2ccc(Cl)cc2)N1C#N	/	.	.	.	74.2	.	57.1
Cc1ccc2c(c1)CC1(CN2C)C(=O)NC(=O)N(CCc2ccccc2)C1=O (configuration not stated)	.	.	.	.	.	.	/
COC(=O)c1ccc(N2C(=O)CC(N3CCC(n4c(=O)[nH]c5ccccc54)CC3)C2=O)cc1 (configuration not stated)	.	.	/	.	.	.	/
CCOC(=O)C1=C(C)OC(N)=C(C#N)C12C(=O)Nc1ccc(C)cc12 (configuration not stated)	/	.	/	/	.	/	/
c1ccc2c(CCNCc3ccc4c(c3)OCO4)c[nH]c2c1	/	.	/	.	77.4	.	/
Cc1nc2ccccc2c(=O)n1-c1ccc(Cl)cc1[N+](=O)[O-]	.	.	.	.	.	.	/
CCOc1cc(C2NCc3ccccc3-n3cccc32)ccc1O (configuration not stated)	.	.	/	.	99.2	/	.
CN1CCN(Cc2nnc3n2-c2ccc(Cl)cc2C(c2ccccc2)=NC3)CC1	.	.	/	.	.	.	/
O=P(Nc1cccnc1)(Oc1ccccc1)Oc1ccccc1	.	.	/	.	93.2	.	.
COc1ccc(N=Nc2c(O)[nH]c(=S)[nH]c2=O)cc1	.	.	.	.	.	.	/
O=C1N(c2ccc(Cl)cc2)C(c2cccnc2)N2CCCN12 (configuration not stated)	.	.	.	.	69.4	.	.
Cc1ccc(-c2cc(-c3ccc(C)cc3)[n+](C)o2)cc1	?	.	.	.	100.2	78.6	98.6
C[C@@]1(CO)[C@H](O)CC[C@@]2(C)[C@H]1CC[C@H]1C[C@@H]3C[C@@]12CC[C@]3(O)CO	/	.	/	.	99.9	.	95.1
